Laboratory results: PubChem BioAssay (NCATS)
Where “and” joins values, the source holds several entries; their conditions need not be identical. Equal entries are not always repeated. Results filed as inconclusive are left out. Calls of active or inactive are those of the source. Unless noted, the call rests on the fitted dose curve.

Assays:
[1] = molecular target: Bile acid receptor (Homo sapiens) (UniProt Q96RI1); experiment: qHTS assay for small molecule antagonists of farnesoid X receptor signaling (AID 588526); further: on the % scale 0 is the no-effect control and ±100 the full control effect
Method in brief: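 Antagonist mode: titrated compounds tested against chenodeoxycholic acid stimulation (normalized to 50 uM CDCA and DMSO) in GeneBLAzer HEK293T cells for 16 h. Beta-lactamase read by CCF4 fluorescence; IC50 from Hill fits.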

[2] = molecular target: Bile acid receptor (Homo sapiens) (UniProt Q96RI1); experiment: qHTS assay for small molecule agonists of farnesoid X receptor signaling (AID 588527); conditions: HEK293T FXR-UAS-bla, beta-lactamase ratio, 16 h; activation: stronger effect = higher value;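 further: series mostly up to about 77 µM; 0% = vehicle basal and 100% = reference agonist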
Method in brief: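 Read-out: beta-lactamase reporter fluorescence with CCF4 substrate in GeneBLAzer FXR-UAS-bla HEK293T cells, after 16 h compound exposure at 37 C. Response scaled between DMSO basal (0%) and chenodeoxycholic acid at 100 uM (100%).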

[3] = molecular target: Glucocorticoid receptor (Homo sapiens) (UniProt P04150); experiment: qHTS assay for small molecule agonists of glucocorticoid receptor signaling (AID 588532; active means well fitted curve in the direction sought with a large enough effect in the signal ratio, with a control signal flat; the % refers to the signal ratio;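 further: 100% = dexamethasone at 0.1 µM and 0% = DMSO only wells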); conditions: HeLa MMTV-bla, beta-lactamase ratio, agonist, 18 h; activation: stronger effect = higher value, percent of dexamethasone control, DMSO zero
Method in brief: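 Cells were plated and rested 3-5 h at 37 C, compounds were added in titration and incubated 18 h, then CCF4 substrate was loaded for 2 h at RT before reading blue/green fluorescence. EC50 came from Hill-equation fitting.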

[4] = molecular target: Peroxisome proliferator-activated receptor delta (Homo sapiens) (UniProt Q03181); experiment: qHTS assay for small molecule agonists of peroxisome proliferator-activated receptor delta signaling (AID 588534);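 further: 0% = DMSO basal wells and 100% = positive control agonist at 10 µM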
Method in brief: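 Titration series tested in agonist mode on beta-lactamase reporter cells; 18 hrs at 37 C after a 5 hr pre-incubation. Readout: CCF4 fluorescence, 2 hrs RT. Hill equation gives EC50 and maximal response.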

[5] = qHTS assay for small molecule agonists of retinoid X receptor alpha signaling (AID 588544); conditions: HEK293T RXRa-UAS-bla, beta-lactamase reporter, 18 h; 530 nm emission;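 on activation: 0% = DMSO basal wells and 100% = reference agonist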
[6] = molecular target: Retinoic acid receptor RXR-alpha (Homo sapiens) (UniProt P19793); experiment: as above
[7] = qHTS assay for small molecule antagonists of retinoid X receptor alpha signaling (AID 588546; active means well fitted inhibition curve with a large enough effect in the signal ratio, with a control signal flat, not every such curve was filed as active; the % refers to the signal ratio;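 further: cells stimulated with 9-cis-retinoic acid as agonist; on the % scale 0 is the no-effect control and ±100 the full control effect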); conditions: HEK293T RXRa-UAS-bla, beta-lactamase ratio, antagonist mode; measured here: W530 green channel, cytotoxicity proxy
Method in brief: (§1)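 Beta-lactamase reporter inhibition, read as CCF4 fluorescence ratio (ex 405, em 460/530 nm) after 2 h at RT. HEK293T UAS-bla cells, 2500/well, were stimulated with 9-cis-RA at 500 or 100 nM final alongside test compound for 18 h at 37 C.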

[8] = molecular target: Retinoic acid receptor RXR-alpha (Homo sapiens) (UniProt P19793); experiment: as above; conditions: HEK293T RXRa-UAS-bla, beta-lactamase ratio, antagonist mode
Method in brief: as §1

[9] = molecular target: Thyroid hormone receptor beta (Homo sapiens) (UniProt P10828); experiment: qHTS assay for small molecule antagonists of thyroid hormone receptor beta signaling (AID 588547; active means well fitted inhibition curve with a large enough effect in the signal ratio, with a control signal flat, not every such curve was filed as active; the % refers to the signal ratio;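 further: cells stimulated with 0.4 nM T3 agonist during compound exposure; series mostly up to about 77 µM; on the % scale 0 is the no-effect control and ±100 the full control effect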); conditions: TR-UAS-bla HEK293, beta-lactamase ratio, antagonist mode, 18 h
Method in brief: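 TR-UAS-bla GripTite HEK293 cells in 2% charcoal/dextran FBS medium; compounds 0.59 nM to 92 uM with T3 at 0.4nM final, 18 h at 37 C. Beta-lactamase read by CCF4 fluorescence (460/530 nm); Hill fits gave IC50 and efficacy.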

[10] = qHTS assay for small molecule activators of the p53 signaling pathway (AID 651743; active means well fitted activation curve with a large enough effect in the signal ratio, not every such curve was filed as active; the % refers to the signal ratio; further: series mostly up to about 92 µM; % of control where 0% means no effect); conditions: HCT-116 p53RE-bla, beta-lactamase FRET ratio, 16 h; activation: stronger effect = higher value
Method in brief: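 Reporter: beta-lactamase driven by p53 response elements, stably integrated in HCT-116 cells. Cells seeded at 4,000/well, 5 h preincubation, compound (DMSO) 16 h at 37 C; B/G FRET substrate 2 h RT; fluorescence intensity read.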

[11] = qHTS assay for small molecule activators of the nuclear factor-kappa B (NF-kB) signaling pathway (AID 651749; active means well fitted activation curve with a large enough effect in the signal ratio; the % refers to the signal ratio; further: series mostly up to about 77 µM; % of control where 0% means no effect); conditions: NF-kB-bla ME-180 cells, beta-lactamase FRET ratio, 16 h; activation: stronger effect = higher value
Method in brief: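 NF-kB-bla ME-180 cells, 2,000/well; 23 nL compound or DMSO pinned; 16 hr, 37C/5% CO2; beta-lactamase FRET read-out.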

[12] = qHTS assay for environmental chemicals that activate the Aryl hydrocarbon Receptor (AhR) signaling pathway (AID 651777; active means well fitted curve in the direction sought with a large enough effect; an effect the other way counts as inactive or inconclusive; further: % of control where 0% means no effect; nearly all actives have a fitted effect of over 15% in size); conditions: 1A2-DRE human hepatoma cells, luciferase, 24 h; activation: stronger effect = higher value
Method in brief: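 Luminescence read-out: One-Glo added for 30 min at RT after 24 hr compound treatment (37 C, 5% CO2) of human hepatoma cells expressing a DRE/CYP1A2 promoter–luciferase reporter; increased signal indicates AhR activation.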

[13] = qHTS assay for small molecule agonists of the antioxidant response element (ARE) signaling pathway measured by Nrf2-dependant transcriptional activity (AID 720636; active means well fitted curve in the direction sought with a large enough effect in the repeat runs; an effect the other way counts as inactive or inconclusive;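 further: HepG2 cells with an ARE-driven luciferase reporter; % of control where 0% means no effect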)
Method in brief: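 HepG2 ARE-luc reporter line, 1% dialyzed FBS; 6 hr attachment at 37 C, compound pinned in, 16 hr at 37 C/5% CO2; ONE-Glo, 30 min RT, luminescence read.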

[14] = qHTS assay for small molecule agonists of the antioxidant response element (ARE) signaling pathway measured by Nrf2-dependant transcriptional activity - cell viability counter screen (AID 720653; active means well fitted curve in the direction sought with a large enough effect in the repeat runs; an effect the other way counts as inactive or inconclusive; further: on the % scale 0 is the no-effect control and ±100 the full control effect); conditions: ARE-bla HepG2 viability, CellTiter-Glo ATP luminescence, 16 h; max response: stronger effect = lower value
Method in brief: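 ARE-bla HepG2 cells treated with compounds for 16 h at 37C; this counter screen measures viability as intracellular ATP by CellTiter-Glo luminescence after 30 min at room temperature.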

[15] = qHTS assay for cell viability of HEK293 cells (AID 743288; active means well fitted curve in the direction sought with a large enough effect; an effect the other way counts as inactive or inconclusive; further: on the % scale 0 is the no-effect control and ±100 the full control effect; nearly all actives have a fitted effect of over 50% in size); conditions: ATP luminescence (CellTiter-Glo), 18 h; max response: stronger effect = lower value
Method in brief: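 Viable-cell counts were inferred from luciferase-based ATP content in HEK293 cells seeded at 2,000/well, pre-incubated ≥5 h, then dosed with DMSO-solubilised compounds for 18 h at 37 C.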

[16] = qHTS assay for cell viability of the p53RE-bla HCT-116 cell line (AID 743292; active means well fitted curve in the direction sought with a large enough effect; an effect the other way counts as inactive or inconclusive; further: on the % scale 0 is the no-effect control and ±100 the full control effect; nearly all actives have a fitted effect of over 55% in size)
Method in brief: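 Luminescent ATP quantitation (CellTiter-Glo) served as the viability read-out; reagent was added after 16 h compound exposure at 37 C and read after 30 min at room temperature. Cells: p53RE-bla HCT-116, 4,000 per well.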

[17] = molecular target: Nuclear receptor subfamily 1 group I member 2 (Rattus norvegicus) (UniProt Q9R1A7); experiment: qHTS assay for small molecule activators of the rat pregnane X receptor (rPXR) signaling pathway (AID 651751; call rule not given here; further: 0% is about no effect); conditions: rPXR reporter cells, luciferase (One-Glo), 24 h
[18] = qHTS assay for small molecule activators of the human pregnane X receptor (PXR) signaling pathway (AID 720659; call rule not given here; further: 0% is about no effect)
[19] = molecular target: Glucocorticoid receptor (Homo sapiens) (UniProt P04150); experiment: qHTS assay for small molecule antagonists of glucocorticoid receptor signaling (AID 588533; active means well fitted inhibition curve with a large enough effect in the signal ratio, with a control signal flat, not every such curve was filed as active; the % refers to the signal ratio; further: on the % scale 0 is the no-effect control and ±100 the full control effect)
Method in brief: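 Antagonist-mode qHTS: compound titrations added to GRE-bla HeLa cells, then dexamethasone 2 nM final; 18 h, 37 C. CCF4 FRET fluorescence normalized to dexamethasone and DMSO; IC50 from Hill fit.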

[20] = qHTS assay for small molecule antagonists of peroxisome proliferator-activated receptor delta signaling (AID 588535; active means well fitted inhibition curve with a large enough effect in the signal ratio, with a control signal flat, not every such curve was filed as active; the % refers to the signal ratio;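 on max response: cells co-treated with a PPAR-delta agonist as stimulator during compound exposure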); conditions: HEK293T PPARd-UAS-bla, beta-lactamase FRET ratio, 18 h; 460 nm channel
Method in brief: (§2)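 Beta-lactamase reporter read-out (405 nm excitation, 460/530 nm emission) after CCF4 loading for 2 hrs at RT. HEK293T PPAR-delta-UAS-bla cells, 2% charcoal/dextran FBS, compounds for 18 hrs at 37 C. Hill fit gave IC50 and efficacy.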

[21] = molecular target: Peroxisome proliferator-activated receptor gamma (Homo sapiens) (UniProt P37231); experiment: qHTS assay for small molecule agonists of peroxisome proliferator-activated receptor gamma signaling (AID 588536; active means well fitted curve in the direction sought with a large enough effect in the signal ratio, with a control signal flat, not every such curve was filed as active; the % refers to the signal ratio;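 further: 0% = DMSO basal wells and 100% = rosiglitazone at 2 µM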)
Method in brief: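 Beta-lactamase reporter read-out: CCF4 fluorescence (ex 405, em 460/530 nm) after 2 h at RT. HEK293 GeneBLAzer cells were treated for 16 h at 37 C. Hill fits gave EC50 and efficacy versus 2 uM rosiglitazone (100%) and DMSO (0%).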

[22] = molecular target: Peroxisome proliferator-activated receptor gamma (Homo sapiens) (UniProt P37231); experiment: qHTS assay for small molecule antagonists of peroxisome proliferator-activated receptor gamma signaling (AID 588537; active means well fitted inhibition curve with a large enough effect in the signal ratio, with a control signal flat, not every such curve was filed as active; the % refers to the signal ratio;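 further: reporter cells co-stimulated with 50 nM rosiglitazone agonist during compound treatment; % of control where 0% means no effect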)
Method in brief: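 Read-out: CCF4 fluorescence (ex 405, em 460/530 nm) after 2 h at RT. Cells were HEK293 carrying a UAS-bla reporter and treated 16 h at 37 C with compound plus rosiglitazone (50 nM final). Normalized to rosiglitazone and DMSO.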

[23] = molecular target: Vitamin D3 receptor (Homo sapiens) (UniProt P11473); experiment: qHTS assay for small molecule antagonists of vitamin D receptor signaling (AID 588541)
Method in brief: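 VDR-UAS-bla HEK293T cells in 2% charcoal-stripped FBS were stimulated with 1-alpha,25-dihydroxyvitamin D3 (3 nM final) plus compound for 16 h at 37 C. The beta-lactamase CCF4 readout was normalized to 50 nM agonist and DMSO, and Hill fits gave IC50.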

[24] = molecular target: Vitamin D3 receptor (Homo sapiens) (UniProt P11473); experiment: qHTS assay for small molecule agonists of vitamin D receptor signaling (AID 588543);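 further: 0% = DMSO basal and 100% = reference agonist control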
Method in brief: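 Reporter cells (HEK293T, VDR-UAS-bla) were seeded in medium with 2% charcoal-stripped serum and incubated 5 h, then compounds in concentration series were added for 16 h at 37 °C. Stimulation was scaled between DMSO basal and 50 nM 1α,25-dihydroxyvitamin D3.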

[25] = molecular target: Thyroid hormone receptor beta (Homo sapiens) (UniProt P10828); experiment: qHTS assay for small molecule agonists of thyroid hormone receptor beta signaling (AID 588545)
Method in brief: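 Cells (2500/well) were seeded, incubated 4 hrs at 37 C, dosed with a compound series, incubated 18 hrs, loaded with CCF4 dye for 2 hrs at RT, then read for fluorescence. Data were scaled between DMSO (0%) and 10 nM T3 (100%).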

[26] = qHTS assay for small molecule agonists of the antioxidant response element (ARE) signaling pathway (AID 651741; active means well fitted activation curve with a large enough effect in the signal ratio; the % refers to the signal ratio; further: potency means the concentration at half of the fitted maximal effect; on activation: % of control where 0% means no effect)
Method in brief: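 HepG2 ARE-bla reporter cells, 2,000/well; 5 h settle at 37 C/5% CO2; compound pin transfer (23 nL, DMSO); 16 h at 37 C; LiveBLAzer B/G FRET substrate, 2 h RT; fluorescence intensity read.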

[27] = molecular target: Peroxisome proliferator-activated receptor alpha (Homo sapiens) (UniProt Q07869); experiment: qHTS assay for small molecule agonists of the peroxisome proliferator-activated receptor alpha (PPARalpha) signaling pathway (AID 651778; active means well fitted curve in the direction sought with a large enough effect; an effect the other way counts as inactive or inconclusive; further: % of control where 0% means no effect); conditions: PathHunter PPARalpha complementation, chemiluminescence, 6 h; max response: stronger effect = higher value
Method in brief: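 Enzyme-fragment complementation assay in which ligand-bound PPARalpha translocates and forms an active enzyme that generates chemiluminescence. Cells were plated overnight, exposed to compound for 6 hr at 37 C, and then given detection reagent for 60 min at room temperature.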

[28] = molecular target: Androgen receptor (Homo sapiens) (UniProt P10275); experiment: qHTS assay for small molecule agonists of androgen receptor signaling (AID 588515; active means well fitted curve in the direction sought with a large enough effect in the signal ratio, with a control signal flat; the % refers to the signal ratio; further: on the % scale 0 is the no-effect control and ±100 the full control effect); conditions: AR-UAS-bla HEK293, beta-lactamase ratio, agonist 16 h; stronger effect = higher value
Method in brief: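 Stimulation of an AR-responsive β-lactamase reporter in GripTite HEK293 cells was measured after 16 h compound exposure at 37 °C, via CCF4 fluorescence after 2 h RT. EC50 from Hill fits, normalized to R1881 at 30 nM.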

[29] = molecular target: Peroxisome proliferator-activated receptor delta (Homo sapiens) (UniProt Q03181); experiment: qHTS assay for small molecule antagonists of peroxisome proliferator-activated receptor delta signaling (AID 588535);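 on max response: cells co-treated with a PPAR-delta agonist as stimulator during compound exposure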
Method in brief: as §2

Peroxisome proliferator-activated receptor delta (Homo sapiens), sequence (Q03181 whole entry, looked up): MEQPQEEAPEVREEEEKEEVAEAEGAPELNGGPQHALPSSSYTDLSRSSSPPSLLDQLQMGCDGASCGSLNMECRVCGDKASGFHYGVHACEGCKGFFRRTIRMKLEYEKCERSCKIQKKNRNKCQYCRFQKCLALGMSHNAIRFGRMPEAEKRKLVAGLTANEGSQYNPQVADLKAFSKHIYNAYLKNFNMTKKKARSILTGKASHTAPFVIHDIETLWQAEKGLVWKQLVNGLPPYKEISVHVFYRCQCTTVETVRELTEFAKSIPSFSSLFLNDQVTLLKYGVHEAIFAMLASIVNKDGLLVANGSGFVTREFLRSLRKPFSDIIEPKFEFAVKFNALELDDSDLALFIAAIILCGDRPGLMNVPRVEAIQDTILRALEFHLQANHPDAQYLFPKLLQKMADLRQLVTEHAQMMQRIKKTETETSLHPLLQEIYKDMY
Retinoic acid receptor RXR-alpha (Homo sapiens), sequence (P19793 whole entry, looked up): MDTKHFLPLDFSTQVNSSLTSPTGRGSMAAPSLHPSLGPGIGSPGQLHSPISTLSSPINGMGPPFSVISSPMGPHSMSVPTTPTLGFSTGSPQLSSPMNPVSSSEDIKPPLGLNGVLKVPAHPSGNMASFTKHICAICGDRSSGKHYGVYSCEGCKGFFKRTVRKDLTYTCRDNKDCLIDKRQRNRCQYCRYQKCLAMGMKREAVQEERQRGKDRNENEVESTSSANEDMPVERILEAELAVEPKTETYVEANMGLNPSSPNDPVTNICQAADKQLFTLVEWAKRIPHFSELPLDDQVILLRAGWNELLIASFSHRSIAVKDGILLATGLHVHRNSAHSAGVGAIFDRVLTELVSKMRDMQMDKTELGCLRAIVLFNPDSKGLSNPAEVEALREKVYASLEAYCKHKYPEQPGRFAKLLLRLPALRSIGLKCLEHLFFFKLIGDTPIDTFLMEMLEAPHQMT
Vitamin D3 receptor (Homo sapiens), sequence (P11473 whole entry, looked up): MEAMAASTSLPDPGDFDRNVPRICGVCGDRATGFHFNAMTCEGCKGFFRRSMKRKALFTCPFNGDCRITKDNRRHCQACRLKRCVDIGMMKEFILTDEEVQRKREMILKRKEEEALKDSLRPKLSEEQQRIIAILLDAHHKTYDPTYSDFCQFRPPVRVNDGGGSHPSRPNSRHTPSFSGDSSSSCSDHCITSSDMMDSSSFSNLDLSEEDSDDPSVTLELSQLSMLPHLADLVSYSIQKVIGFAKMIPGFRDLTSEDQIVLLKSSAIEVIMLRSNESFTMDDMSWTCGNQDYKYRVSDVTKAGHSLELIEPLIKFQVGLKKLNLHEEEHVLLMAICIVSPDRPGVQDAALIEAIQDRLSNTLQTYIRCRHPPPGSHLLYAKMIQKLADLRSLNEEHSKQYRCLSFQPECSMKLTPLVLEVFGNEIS
Peroxisome proliferator-activated receptor alpha (Homo sapiens), sequence (Q07869 whole entry, looked up, the tested form may be a part): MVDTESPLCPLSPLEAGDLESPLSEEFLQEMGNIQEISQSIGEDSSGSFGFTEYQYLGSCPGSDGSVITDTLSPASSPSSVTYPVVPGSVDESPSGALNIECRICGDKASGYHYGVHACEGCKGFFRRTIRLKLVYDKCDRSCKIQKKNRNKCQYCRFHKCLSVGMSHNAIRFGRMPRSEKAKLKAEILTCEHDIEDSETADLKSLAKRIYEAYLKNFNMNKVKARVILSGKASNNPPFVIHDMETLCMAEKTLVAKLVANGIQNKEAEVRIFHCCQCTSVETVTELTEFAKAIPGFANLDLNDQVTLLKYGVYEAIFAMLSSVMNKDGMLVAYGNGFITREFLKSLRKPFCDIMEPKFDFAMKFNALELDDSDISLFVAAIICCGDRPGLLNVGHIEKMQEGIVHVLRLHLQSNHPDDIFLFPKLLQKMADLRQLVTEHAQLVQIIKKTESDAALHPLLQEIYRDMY
Thyroid hormone receptor beta (Homo sapiens), sequence (P10828 whole entry, looked up): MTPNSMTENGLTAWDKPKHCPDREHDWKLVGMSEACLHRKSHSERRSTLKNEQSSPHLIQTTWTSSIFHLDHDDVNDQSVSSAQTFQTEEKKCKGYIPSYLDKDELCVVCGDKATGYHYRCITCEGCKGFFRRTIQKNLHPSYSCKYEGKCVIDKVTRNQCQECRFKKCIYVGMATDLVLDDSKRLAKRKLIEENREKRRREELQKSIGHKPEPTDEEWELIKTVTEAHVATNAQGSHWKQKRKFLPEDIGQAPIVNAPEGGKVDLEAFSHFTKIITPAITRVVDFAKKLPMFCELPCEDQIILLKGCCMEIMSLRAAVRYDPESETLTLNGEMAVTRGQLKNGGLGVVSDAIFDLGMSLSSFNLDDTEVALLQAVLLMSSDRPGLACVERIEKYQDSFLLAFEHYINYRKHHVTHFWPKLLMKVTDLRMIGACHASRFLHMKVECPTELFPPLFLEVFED
Glucocorticoid receptor (Homo sapiens), sequence (P04150 whole entry, looked up): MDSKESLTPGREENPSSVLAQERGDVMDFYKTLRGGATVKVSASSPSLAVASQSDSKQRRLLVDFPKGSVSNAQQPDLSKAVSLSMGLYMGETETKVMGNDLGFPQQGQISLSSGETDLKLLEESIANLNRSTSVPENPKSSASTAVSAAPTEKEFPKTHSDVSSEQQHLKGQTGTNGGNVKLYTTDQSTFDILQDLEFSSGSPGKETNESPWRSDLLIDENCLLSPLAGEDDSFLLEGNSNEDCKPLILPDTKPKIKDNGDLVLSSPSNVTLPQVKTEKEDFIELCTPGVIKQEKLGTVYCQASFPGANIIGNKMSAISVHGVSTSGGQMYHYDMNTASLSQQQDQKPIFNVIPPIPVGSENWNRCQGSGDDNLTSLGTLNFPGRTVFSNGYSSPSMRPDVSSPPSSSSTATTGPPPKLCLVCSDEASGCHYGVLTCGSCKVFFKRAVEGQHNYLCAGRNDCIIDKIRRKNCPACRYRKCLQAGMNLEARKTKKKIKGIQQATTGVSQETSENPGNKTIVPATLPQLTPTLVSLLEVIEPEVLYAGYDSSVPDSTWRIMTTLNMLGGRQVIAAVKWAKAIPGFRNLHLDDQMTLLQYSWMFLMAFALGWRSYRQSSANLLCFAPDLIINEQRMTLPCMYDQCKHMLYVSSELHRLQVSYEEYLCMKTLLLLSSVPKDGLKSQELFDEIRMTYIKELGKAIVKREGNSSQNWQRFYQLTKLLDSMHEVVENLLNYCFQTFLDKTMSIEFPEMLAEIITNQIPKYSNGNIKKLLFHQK
Bile acid receptor (Homo sapiens), sequence (Q96RI1 whole entry, looked up): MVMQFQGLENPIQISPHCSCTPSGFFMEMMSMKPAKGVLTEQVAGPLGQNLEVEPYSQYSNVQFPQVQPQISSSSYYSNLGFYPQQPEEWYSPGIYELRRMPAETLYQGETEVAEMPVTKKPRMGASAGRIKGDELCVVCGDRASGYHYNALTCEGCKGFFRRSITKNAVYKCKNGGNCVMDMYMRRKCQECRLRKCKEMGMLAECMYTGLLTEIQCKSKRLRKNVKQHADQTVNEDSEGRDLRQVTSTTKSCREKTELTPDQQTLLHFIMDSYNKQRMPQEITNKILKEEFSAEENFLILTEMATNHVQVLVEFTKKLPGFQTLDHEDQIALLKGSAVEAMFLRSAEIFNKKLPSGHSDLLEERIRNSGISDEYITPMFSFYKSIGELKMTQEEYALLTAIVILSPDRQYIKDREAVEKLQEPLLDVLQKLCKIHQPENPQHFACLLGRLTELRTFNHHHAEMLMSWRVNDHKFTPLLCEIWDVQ
Peroxisome proliferator-activated receptor gamma (Homo sapiens), sequence (P37231 whole entry, looked up): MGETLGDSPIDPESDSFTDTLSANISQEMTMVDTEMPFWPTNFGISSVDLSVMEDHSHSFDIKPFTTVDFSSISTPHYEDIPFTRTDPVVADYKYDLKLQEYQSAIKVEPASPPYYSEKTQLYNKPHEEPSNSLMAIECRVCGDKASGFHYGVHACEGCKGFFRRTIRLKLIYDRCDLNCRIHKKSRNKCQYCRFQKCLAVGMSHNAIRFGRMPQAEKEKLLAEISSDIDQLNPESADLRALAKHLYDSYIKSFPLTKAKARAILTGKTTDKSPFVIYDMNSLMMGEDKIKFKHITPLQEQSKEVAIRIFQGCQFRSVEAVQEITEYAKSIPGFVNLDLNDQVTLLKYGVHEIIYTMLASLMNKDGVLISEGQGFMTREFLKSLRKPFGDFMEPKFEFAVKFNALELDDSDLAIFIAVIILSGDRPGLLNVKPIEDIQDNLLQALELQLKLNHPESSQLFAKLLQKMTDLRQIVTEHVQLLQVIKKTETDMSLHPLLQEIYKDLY
Nuclear receptor subfamily 1 group I member 2 (Rattus norvegicus), sequence (Q9R1A7 whole entry, looked up): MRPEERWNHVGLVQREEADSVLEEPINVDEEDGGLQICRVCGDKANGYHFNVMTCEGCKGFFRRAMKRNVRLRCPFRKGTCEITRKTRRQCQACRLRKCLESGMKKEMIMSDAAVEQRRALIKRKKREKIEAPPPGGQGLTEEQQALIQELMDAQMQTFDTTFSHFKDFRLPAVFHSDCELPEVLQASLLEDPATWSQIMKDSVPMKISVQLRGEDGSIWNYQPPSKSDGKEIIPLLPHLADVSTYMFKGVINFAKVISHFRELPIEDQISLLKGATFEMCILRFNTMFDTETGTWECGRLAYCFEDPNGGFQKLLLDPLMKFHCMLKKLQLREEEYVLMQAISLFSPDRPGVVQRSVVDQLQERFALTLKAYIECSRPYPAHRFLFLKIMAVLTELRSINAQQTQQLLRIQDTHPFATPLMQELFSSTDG

COC(=O)C(C)Oc1ccc(Oc2ccc(Cl)cc2Cl)cc1 (stereo not given)
inactive: Potency [1] | activation [2] -6.35% | activation [3] -5.37% | outcome [4] | Potency [6] | max response [8] -16.7% | activity change % (negative = inhibition) [9] 8.67% | activation [10] -3.5% | activation [11] -0.397% | activation [12] -0.824% | Potency [13] | max response [14] -5.74% | max response [15] -4.71% | Potency [16] | max response [17] -0.585% | outcome [18]
-8.87%: max response [7]
20.2%: max response [5]

CC(Oc1cccc(Cl)c1)C(=O)O (stereo not given)
-3.83%: max response [5]
inactive: Potency [1] | activation [2] 0.618% | activation [3] -9.84% | Potency [19] | outcome [4] | Potency [21] | Potency [22] | Potency [23] | outcome [24] | Potency [6] | Potency [25] | max response [8] -12.8% | Potency [26] | activation [10] 0.409% | activation [12] -0.19% | max response [27] -0.485% | Potency [13] | max response [14] -0.643% | max response [15] -4.52% | Potency [16] | max response [17] -1.92% | outcome [18]
-2.12%: max response [7]
47.7%: max response [20]

CC(C)N1C(=O)N(c2ccccc2)CSC1=NC(C)(C)C
0.399%: max response [7]
active: Potency [26] 68.6 µM and 61.1 µM
inactive: activation [28] -16.2% and -14% | activation [3] -1.49% and -3.83% | outcome [4] | Potency [29] | Potency [23] | Potency [6] | Potency [25] | max response [8] -33.9% | activation [10] -1.27% and 6.3% | activation [12] -0.494% and 3.86% | max response [27] 0.0616% and 14.7% | Potency [13] | max response [14] 13.9% and -6.65% | max response [15] -17.9% | Potency [16] | max response [17] 13.3% and 1.8%
43.5%: max response [20]
15.4% and 12.1%: max response [5]

Cc1cc(C2CC2)nc(Nc2ccccc2)n1
1.7%: max response [20]
7.71%: max response [5]
active: Potency [26] 54.5 µM
-2.59%: max response [7]
inactive: Potency [1] | activation [2] -4.1% | outcome [4] | Potency [29] | Potency [21] | Potency [22] | outcome [24] | Potency [6] | Potency [25] | max response [8] -23.3% | activity change % (negative = inhibition) [9] -20% | max response [14] 0.0652% | Potency [16]
